The panel holds about 83,000 compounds, 20% with a hit somewhere; the sample as a whole holds those more often.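 Testing used 96-well plates and a 48-hour single-concentration exposure. Example: -40 means 40% of the starting cells died.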 A number with no mark means an inactive call. The source made the active and inactive calls. Rule for the calls: active = growth percent below 10; inactive = the rest.
The molecules below were run on MDA-MB-468 breast (assay: NCI-60 one-dose screen, 48 h (100 = growth as untreated, 0 = no growth, -100 = all killed)). Details: 10 µM unless noted.

Going from `COc1ccc(C(=O)C(C)Br)cc1OC` (stereo not given) to `COc1cc2c(cc1OC)N(CCO)C1=C(C(=O)OC1)C2c1ccc(Cl)c(Cl)c1` (stereo not given), the growth rises from 77.6% to 112%.

Compared with `C=C(C)[C@@H]1C/C=C(/C=O)CC[C@@H]2O[C@@]2(C)CC/C=C(\C)CC1`, `CN(Cc1cccc(C(F)(F)F)c1)C(=O)[C@@H](CC(=O)N1CCC(N2CCCCC2)CC1)N1C(=O)[C@@H](N2C(=O)OC[C@@H]2c2ccccc2)[C@H]1/C=C/c1ccccc1` is lower in growth: 118% for the first, 60.5% for the second.

Compared with `COc1ccc(-c2nc(-c3nc4cc(Cl)c(Cl)cc4[nH]3)c3ccccn23)cc1`, `CN1C(=O)/C(=C/c2nc(-c3cccc(F)c3)n3ccccc23)c2ccccc21` is higher in growth: 66.6% for the first, 101% for the second.

Going from `CCCCN(CCC)CCCCCCCCCCN1CCCc2ccccc21` to `CCCCCCCCCCCCCCCCNC(=S)N/N=C/c1ccc(OC)cc1`, the growth rises from 65.6% to 108%.

Going from `O=C(c1ccccc1)c1cc2ccccc2oc1=O` to `O=c1cc(-c2ccccc2)oc2c1ccc1ccccc12`, the growth falls from 97.3% to 80.1%.

First: Cc1cc(-c2ccccc2)nc2ccccc12
Second: S=C(NCc1ccccc1)NCc1ccccc1
The growth of the first is lower: 100% for the first, 101% for the second.

Going from `O=C(NN1C(=O)CSC1c1ccc(Cl)cc1)c1[nH]c2ccc(F)cc2c1-c1ccccc1` (stereo not given) to `O=C(/C(=C/c1ccc([N+](=O)[O-])cc1)SCc1ccccc1)c1ccc(Cl)cc1`, the growth rises from 69.3% to 70.4%.

Going from `CCNC(=O)Oc1ccc(/C(=C(/CC)Cc2ccccc2)c2ccc(OCCN3CCCC3)cc2)cc1` to `COCC(=O)NC/C=C/c1ccc2ncnc(Nc3ccc(Oc4ccc(C)nc4)c(C)c3)c2c1`, the growth falls from 87.5% to 28.4%.

First: Clc1ccc2c(N3CCN(c4ccnc(NC5CCCCC5)n4)CC3)ccnc2c1
Second: FC(F)(F)c1cccc(-n2nnc3cnc(Nc4ccc(N5CCCCC5)cc4)nc32)c1
The growth of the first is lower: 29.4% for the first, 68.7% for the second.

Going from `CCCSc1nc2ccc(C)cc2cc1/C=[N+](\[O-])c1ccccc1` to `Cc1ccc(-c2ccc(Nc3ccccc3)nn2)cc1S(N)(=O)=O`, the growth falls from 88.4% to 64%.

Compared with `N#Cc1c(-c2ccc(F)cc2)n2c(nc1=O)SC(=O)C2=O`, `COc1ccc(Br)c(/C=C2\SC(=Nc3ccc(O)cc3)NC2=O)c1` is lower in growth: 94.5% for the first, 85% for the second.

First: CC(C)(CO)N(CCO)CCO
Second: COc1ccc(OC)c(NC(=O)CCCCCCNC(=O)C(O)(O)C(F)(F)F)c1
The growth of the first is higher: 95.1% for the first, 22.6% for the second.

Compared with `O=S1(=O)NCCN1CCNc1nccc(-c2c(-c3cccc(O)c3)nc3sccn23)n1`, `C=CC(=O)Nc1cccc(-c2nc(SC)nc(NCCN3CCOCC3)c2C#N)c1` is higher in growth: 96.8% for the first, 97.8% for the second.

Going from `CCCC(CC)(C(=O)Nc1ccc2nc(C)cc(N)c2c1)C(=O)Nc1ccc2nc(C)cc(N)c2c1` to `OC[C@@H](O)C(O[C@@H]1O[C@H](CO)[C@H](O)[C@H](O)[C@H]1O)[C@H](O)[C@@H](O)CO` (stereo not given in full), the growth rises from 87% to 94.7%.

For `CCSc1oc(C)nc1[P+](c1ccccc1)(c1ccccc1)c1ccccc1`, the growth was -20.3% (active).
`Cc1ccc(S(=O)(=O)c2ccccc2)cc1` was tested, and the growth was -10.8% (active).
`COc1ccc2c(c1)cn1c3ccc(OC)cc3[nH]c(=O)c21` was tested, and the growth was -12% (active).
For `Clc1nc(Cl)c2ncn(CCOCCn3cnc4c(Cl)nc(Cl)nc43)c2n1`, the growth was -72.3% (active).
For `c1ccc(C(=NNc2nc3ccccc3o2)c2ccccn2)nc1`, the growth was -27.4% (active).
For `CCCCOc1ccc(S(=O)(=O)N2CCN(c3nccc(N4CCOCC4)n3)CC2)cc1`, the growth was 6.94% (active).
`Cc1cc2nc(C(Cl)Cl)nc(-c3ccc(Cl)cc3)n2n1` was tested, and the growth was -47.3% (active).
In the case of `Cc1[nH]c2ccccc2c(=O)c1CC=C(Cl)Cl`, the growth is reported as -43.2% (active).
In the case of `Cc1cc(C)nc(NC(N)=NCCc2ccccc2)n1`, the growth is reported as -3.56% (active).
With `C=C1CC2(OC1=O)C(=O)N(C)c1ccc(I)cc12` (stereo not given) the growth was -79.2% (active).
For `O=C1NC(=O)c2c1c1c3ccccc3[nH]c1c1oc3ccc(F)cc3c21`, the growth was 8.7% (active).
In the case of `CN1C(=O)N(C)C2C1NN=c1s/c(=C\c3ccc(F)cc3)c(=O)n12` (stereo not given), the growth is reported as -11.4% (active).

From PubChem BioAssay (NCI)
